# Laboratory results reported in PubChem BioAssay AID1159580 (chemical genetic matrix, 2015).
# Out of some 5,500 compounds screened, about 2,000 (36%) were called active. Roughly 18% stayed inconclusive and do not appear here. Some of the results follow. Unmarked numbers belong to inactive results. Cut-off read from the data, not from the text of the source: active = normalized growth mostly below about 0.91 (no sharp cut-off); inconclusive = no clear call, values can overlap the other calls; inactive = mostly above about 0.92.
# Assay: chemical genetic growth profiling, strain panel (AID 1159580);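 note: tested at 20 µM; growth read once vehicle control cultures reached saturation at 30 °C; 1 = growth at the plate median or of vehicle wells; lower values mean less growth of the strain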
# Settings: growth OD
smiles,measurement,setting,value
Cc1cccc(N(C)C(=S)Oc2ccc3ccccc3c2)c1,normalized growth,"S. cerevisiae deletion strains, locus YJR075W, strain HOC1, stronger effect = lower value",0.971
same,normalized growth,"S. cerevisiae deletion strains, locus YKL009W, strain mrt4, stronger effect = lower value",0.99
same,normalized growth,"S. cerevisiae deletion strains, locus YKL068W, stronger effect = lower value",0.981
same,normalized growth,"S. cerevisiae deletion strains, locus YKL085W, strain MDH1 (second series), stronger effect = lower value",0.979
same,normalized growth,"S. cerevisiae deletion strains, locus YKL085W, strain MDH1, stronger effect = lower value",0.979
same,normalized growth,"S. cerevisiae deletion strains, locus YKL160W, strain elf1, stronger effect = lower value",0.947
same,normalized growth,"S. cerevisiae deletion strains, locus YKL190W, strain CNB1, stronger effect = lower value",0.983
same,normalized growth,"S. cerevisiae deletion strains, locus YKR001C, strain vps1, stronger effect = lower value",1.01
same,normalized growth,"S. cerevisiae deletion strains, locus YKR026C, strain gcn3, stronger effect = lower value",1
same,normalized growth,"S. cerevisiae deletion strains, locus YKR091W, strain srl3, stronger effect = lower value",0.993
same,normalized growth,"S. cerevisiae deletion strains, locus YLL001W, strain dnm1, stronger effect = lower value",0.994
same,normalized growth,"S. cerevisiae deletion strains, locus YLL026W, stronger effect = lower value",0.985
same,normalized growth,"S. cerevisiae deletion strains, locus YLL041C, strain sdh2, stronger effect = lower value",0.987
same,normalized growth,"S. cerevisiae deletion strains, locus YLR027C, strain aat2, stronger effect = lower value",0.99
same,normalized growth,"S. cerevisiae deletion strains, locus YLR039C, strain RIC1, stronger effect = lower value",1.46 [resistant] (active)
same,normalized growth,"S. cerevisiae deletion strains, locus YLR058C, strain SHM2, stronger effect = lower value",0.972
same,normalized growth,"S. cerevisiae deletion strains, locus YLR102C, strain apc9, stronger effect = lower value",0.979
same,normalized growth,"S. cerevisiae deletion strains, locus YLR113W, strain HOG1, stronger effect = lower value",0.91
same,normalized growth,"S. cerevisiae deletion strains, locus YLR221C, strain rsa3, stronger effect = lower value",1.02
same,normalized growth,"S. cerevisiae deletion strains, locus YLR258W, strain gsy2, stronger effect = lower value",0.974
same,normalized growth,"S. cerevisiae deletion strains, locus YLR262C, strain YPT6 (second series), stronger effect = lower value",1.13
same,normalized growth,"S. cerevisiae deletion strains, locus YLR262C, strain YPT6, stronger effect = lower value",1.48 [resistant] (active)
same,normalized growth,"S. cerevisiae deletion strains, locus YLR268W, strain sec22, stronger effect = lower value",0.971
same,normalized growth,"S. cerevisiae deletion strains, locus YLR320W, strain mms22, stronger effect = lower value",0.98
same,normalized growth,"S. cerevisiae deletion strains, locus YLR330W, strain CHS5, stronger effect = lower value",0.984
same,normalized growth,"S. cerevisiae deletion strains, locus YLR342W, strain FKS1 (second series), stronger effect = lower value",0.995
same,normalized growth,"S. cerevisiae deletion strains, locus YLR342W, strain FKS1, stronger effect = lower value",1.01
same,normalized growth,"S. cerevisiae deletion strains, locus YLR357W, strain rsc2, stronger effect = lower value",0.999
same,normalized growth,"S. cerevisiae deletion strains, locus YLR370C, strain arc18, stronger effect = lower value",1.01
same,normalized growth,"S. cerevisiae deletion strains, locus YLR371W, strain rom2, stronger effect = lower value",0.947
same,normalized growth,"S. cerevisiae deletion strains, locus YLR384C, strain iki3, stronger effect = lower value",0.995
same,normalized growth,"S. cerevisiae deletion strains, locus YLR418C, strain cdc73, stronger effect = lower value",0.904
same,normalized growth,"S. cerevisiae deletion strains, locus YML016C, strain PPZ1, stronger effect = lower value",0.998
same,normalized growth,"S. cerevisiae deletion strains, locus YML032C, strain rad52, stronger effect = lower value",0.991
same,normalized growth,"S. cerevisiae deletion strains, locus YML120C, strain ndi1, stronger effect = lower value",1
same,normalized growth,"S. cerevisiae deletion strains, locus YML124C, strain tub3, stronger effect = lower value",0.969
same,normalized growth,"S. cerevisiae deletion strains, locus YMR058W, strain fet3, stronger effect = lower value",0.994
same,normalized growth,"S. cerevisiae deletion strains, locus YMR078C, strain ctf18, stronger effect = lower value",0.965
same,normalized growth,"S. cerevisiae deletion strains, locus YMR125W, strain sto1, stronger effect = lower value",0.988
same,normalized growth,"S. cerevisiae deletion strains, locus YMR129W, stronger effect = lower value",0.991
same,normalized growth,"S. cerevisiae deletion strains, locus YMR205C, strain PFK2, stronger effect = lower value",0.952
same,normalized growth,"S. cerevisiae deletion strains, locus YMR223W, strain ubp8, stronger effect = lower value",0.955
same,normalized growth,"S. cerevisiae deletion strains, locus YMR231W, strain pep5, stronger effect = lower value",1.03
same,normalized growth,"S. cerevisiae deletion strains, locus YMR263W, strain SAP30, stronger effect = lower value",0.958
same,normalized growth,"S. cerevisiae deletion strains, locus YMR307W, strain GAS1, stronger effect = lower value",0.981
same,normalized growth,"S. cerevisiae deletion strains, locus YNL067W, strain RPL9B, stronger effect = lower value",0.989
same,normalized growth,"S. cerevisiae deletion strains, locus YNL071W, strain lat1, stronger effect = lower value",1.01
same,normalized growth,"S. cerevisiae deletion strains, locus YNL183C, strain NPR1, stronger effect = lower value",0.907
same,normalized growth,"S. cerevisiae deletion strains, locus YNL209W, strain ssb2, stronger effect = lower value",0.999
same,normalized growth,"S. cerevisiae deletion strains, locus YNL233W, strain BNI4, stronger effect = lower value",0.985
same,normalized growth,"S. cerevisiae deletion strains, locus YNL248C, strain rpa49, stronger effect = lower value",0.998
same,normalized growth,"S. cerevisiae deletion strains, locus YNL250W, strain rad50, stronger effect = lower value",0.977
same,normalized growth,"S. cerevisiae deletion strains, locus YNL271C, strain bni1, stronger effect = lower value",1
same,normalized growth,"S. cerevisiae deletion strains, locus YNL298W, strain CLA4, stronger effect = lower value",0.99
same,normalized growth,"S. cerevisiae deletion strains, locus YNL307C, strain MCK1, stronger effect = lower value",0.98
same,normalized growth,"S. cerevisiae deletion strains, locus YNL322C, strain KRE1 (second series), stronger effect = lower value",1
same,normalized growth,"S. cerevisiae deletion strains, locus YNL322C, strain KRE1, stronger effect = lower value",0.982
same,normalized growth,"S. cerevisiae deletion strains, locus YNR049C, strain mso1, stronger effect = lower value",0.999
same,normalized growth,"S. cerevisiae deletion strains, locus YNR052C, strain pop2, stronger effect = lower value",0.986
same,normalized growth,"S. cerevisiae deletion strains, locus YOL006C, strain TOP1, stronger effect = lower value",0.828
same,normalized growth,"S. cerevisiae deletion strains, locus YOL012C, strain htz1",0.985
same,normalized growth,"S. cerevisiae deletion strains, locus YOL147C, strain pex11, stronger effect = lower value",0.982
same,normalized growth,"S. cerevisiae deletion strains, locus YOR001W, strain rrp6, stronger effect = lower value",1
same,normalized growth,"S. cerevisiae deletion strains, locus YOR061W, strain CKA2, stronger effect = lower value",0.966
same,normalized growth,"S. cerevisiae deletion strains, locus YOR069W, strain VPS5, stronger effect = lower value",0.988
same,normalized growth,"S. cerevisiae deletion strains, locus YOR070C, strain gyp1, stronger effect = lower value",0.992
same,normalized growth,"S. cerevisiae deletion strains, locus YOR080W, strain dia2, stronger effect = lower value",0.981
same,normalized growth,"S. cerevisiae deletion strains, locus YOR083W, strain WHI5, stronger effect = lower value",0.947
same,normalized growth,"S. cerevisiae deletion strains, locus YOR106W, strain vam3, stronger effect = lower value",0.968
same,normalized growth,"S. cerevisiae deletion strains, locus YOR136W, strain idh2, stronger effect = lower value",0.978
same,normalized growth,"S. cerevisiae deletion strains, locus YOR144C, strain elg1, stronger effect = lower value",0.971
same,normalized growth,"S. cerevisiae deletion strains, locus YOR184W, strain ser1, stronger effect = lower value",0.897
same,normalized growth,"S. cerevisiae deletion strains, locus YOR231W, strain MKK1, stronger effect = lower value",0.945
same,normalized growth,"S. cerevisiae deletion strains, locus YOR265W, strain rbl2, stronger effect = lower value",0.969
same,normalized growth,"S. cerevisiae deletion strains, locus YOR270C, strain vph1, stronger effect = lower value",0.942
same,normalized growth,"S. cerevisiae deletion strains, locus YOR290C, strain snf2, stronger effect = lower value",0.999
same,normalized growth,"S. cerevisiae deletion strains, locus YOR316C, strain cot1, stronger effect = lower value",0.975
same,normalized growth,"S. cerevisiae deletion strains, locus YPL051W, strain arl3, stronger effect = lower value",0.988
same,normalized growth,"S. cerevisiae deletion strains, locus YPL055C, strain LGE1, stronger effect = lower value",0.922
same,normalized growth,"S. cerevisiae deletion strains, locus YPL078C, strain atp4, stronger effect = lower value",0.953
same,normalized growth,"S. cerevisiae deletion strains, locus YPL106C, strain sse1, stronger effect = lower value",0.941
same,normalized growth,"S. cerevisiae deletion strains, locus YPL240C, strain hsp82, stronger effect = lower value",0.99
same,normalized growth,"S. cerevisiae deletion strains, locus YPL256C, strain CLN2, stronger effect = lower value",0.931
same,normalized growth,"S. cerevisiae deletion strains, locus YPR119W, strain clb2, stronger effect = lower value",0.963
same,normalized growth,"S. cerevisiae deletion strains, locus YPR141C, strain kar3, stronger effect = lower value",0.973
same,normalized growth,"S. cerevisiae deletion strains, locus YPR163C, strain tif3, stronger effect = lower value",0.976
same,normalized growth,"S. cerevisiae deletion strains, locus YPR167C, strain met16, stronger effect = lower value",0.973
same,normalized growth,"S. cerevisiae deletion strains, strain wtn01, stronger effect = lower value",0.994
same,normalized growth,"S. cerevisiae strains, strain wild type, stronger effect = lower value",1.01
